IL1B secr inh = qHTS for Inhibitors of Inflammasome Signaling: IL-1-beta AlphaLISA Primary Screen | AID 743279, 2014 | THP-1 LPS/ATP IL-1B secretion, AlphaLISA, 16 h; hits give low values | activity change, % at 57.5 µM | 360,000 compounds, 4.7% hits; in the data active = activity change below about -50%; inconclusive = mostly about -30% to -49%
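Secreted IL-1B measured by AlphaLISA bead assay after 16 h compound exposure of THP-1 cells; compounds (final up to 57.5 uM) added 1 h before LPS (250 ng/mL) and ATP (1.25 mM) stimulation; lower signal means less secretion.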
HT1080-NT tox = qHTS for induction of synthetic lethality in tumor cells producing 2HG: qHTS for the HT-1080-NT fibrosarcoma cell line; HT-1080-NT fibrosarcoma viability, CellTiter-Glo ATP luminescence, 48 h; Potency, µM (highest dose often 46.1 µM), for the others: at the top dose activity, negative = less viability, hits mostly cytotoxic; 360,000 compounds, 1.6% hits;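 also: NT is the 2HG producing partner of a matched IDH1 knockdown line; potency is read from the fitted curve at half-maximal effect; 0% = DMSO-treated cells and -100% = media-only wells without cells; nearly all actives have a fitted effect of over 55% in size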
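Viability of the 2HG-overproducing fibrosarcoma line after 48 hours of compound exposure at 37 degrees C was determined by luminescence with CellTiter-Glo, and concentration-effect curves were then fitted and categorized.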
DT40 TDP1 no CPT = qHTS for Inhibitors of human tyrosyl-DNA phosphodiesterase 1 (TDP1): qHTS in cells in absence of CPT; DT40 Tdp1-/- hTDP1 cells, no CPT, ATP luminescence, 48 h; Potency, µM (highest dose often 46.2 µM), without a hit: top-dose activity change, negative = growth inhibition, actives largely listed as inhibitors; 420,000 compounds, 15% hits; also: potency is read from the fitted curve at half-maximal effect; nearly all actives have a fitted effect of over 55% in size
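A cellular qHTS used chicken DT40 cells lacking endogenous Tdp1 but carrying stably transfected human TDP1. Compounds were applied without camptothecin, and cell growth kinetics were judged by ATP-dependent luminescence after ≥48 hr.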
DT40 TDP1 CPT = qHTS for Inhibitors of human tyrosyl-DNA phosphodiesterase 1 (TDP1): qHTS in cells in presence of CPT; chicken DT40 Tdp1-/-;hTDP1 cells + 20 nM CPT, ATP luminescence, 48 h; Potency, µM (titrated, usually from 46.2 µM), for inactives: at the top dose activity change, negative = growth inhibition, usual class: inhibitors; AID 686979, 2013; 420,000 compounds, 12% hits; also: potency is read from the fitted curve at half-maximal effect; nearly all actives have a fitted effect of over 55% in size
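Chicken DT40 Tdp1-/- cells stably complemented with human TDP1 were seeded at 400 cells/well in medium containing 20 nM camptothecin, exposed to pin-transferred compounds, and grown at 37 °C for at least 48 hr. Viability was read as ATP luminescence.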
HT1080 IDH1KD tx = qHTS for induction of synthetic lethality in tumor cells producing 2HG: qHTS for the HT-1080-IDH1KD cell line. Potency, µM (titrated, usually from 46.1 µM), for the others: at the highest dose activity, negative = toxicity, usual class: cytotoxic. AID 686971, 2013. HT-1080 IDH1 knockdown viability, ATP luminescence, 48 h. 360,000 compounds, 2% hits;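 also: potency is read from the fitted curve at half-maximal effect; 0% = DMSO wells and -100% = cell-free medium wells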
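After a 2 h attachment period, IDH1KD HT-1080 cells took pin-transferred compound for 48 h at 37 °C; ATP-based luminescence after 10 min room-temperature reagent incubation reported viability.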
uPA surface inh = qHTS for Inhibitors of Cell Surface uPA Generation; cell surface uPA generation assay, qHTS; Potency, µM (doses to about 38.3 µM), for the others: at the highest dose activity change, negative = inhibition, actives largely listed as inhibitors; 330,000 compounds, 0.31% hits; active = well fitted inhibition curve with a large enough effect; inconclusive = small, poorly fitted or top-dose-only effect; inactive = no such curve, though single readings can be large or run the other way; tested in mouse RAW 264.7 cells; also: potency is read from the fitted curve at half-maximal effect; nearly all actives have a fitted effect of over 55% in size
* = called active by the depositor; ? = inconclusive; . = no result given. Hits are enriched below; roughly 19% of the tested compounds scored in any of these assays. Unless noted, calls follow the shape of the dose curve; as a rule, active = well fitted curve in the direction sought with a large enough effect; inconclusive = small, poorly fitted or top-dose-only effect, or another doubt; inactive = no such curve, though single readings can be large; an effect the other way counts as inactive or inconclusive. Unless noted, % is scaled to controls: 0 for no effect and ±100 for the full control effect.

SMILES	IL1B secr inh	HT1080-NT tox	DT40 TDP1 no CPT	DT40 TDP1 CPT	HT1080 IDH1KD tx	uPA surface inh
COc1ccc(NS(=O)(=O)c2ccc(NC(=O)N3CCCC3)cc2)cc1	.	.	-24.3%	-9.4%	.	.
O=C(COC(=O)c1cc(Br)c(Br)s1)NCCC1=CCCCC1	0.0	-11.9%	20.6µM*	23.1µM*	-5.6%	5.2%
COc1ccc(OC)c(S(=O)(=O)NCC(c2ccc3c(c2)OCO3)N2CCOCC2)c1 (configuration not stated)	1.7	0.4%	-0.4%	-4.8%	0.2%	-0.9%
CCOC(=O)N1CCN(C(=O)COc2cccc3c2CCN(Cc2cccc(C)c2)C3=O)CC1	-23.2	1.4%	14.6µM*	23.1µM*	-16.5%	-10.9%
CCN(C(=O)c1cc2c(s1)-c1ccccc1OC2)c1cccc(C(F)(F)F)c1	.	.	18.4µM*	18.4µM*	.	.
Cc1cc2nc(CCN(C(=S)NCC3CCCO3)C3CCCC3)[nH]c2cc1C (configuration not stated)	-52.4*	8.3%	?	?	4.1%	?
Cc1nc(NCCc2ccc(F)cc2)c2nnn(Cc3ccccc3)c2n1	9.5	23.7%	-0.2%	-0.5%	15.2%	-0.2%
COc1ccc(-n2c(CNc3ccc(C)cc3)nnc2SCC(=O)Nc2nc(-c3ccccc3)cs2)cc1	39.8	-2.2%	10µM*	5.62µM*	-1.1%	.
C[C@@]12C(=O)Nc3ccc(F)cc3C(=O)N1[C@H]1c3cc(Br)ccc3OC[C@@H]1[C@@H]2c1ccccc1	-8.0	?	23.1µM*	?	?	?
Cn1ncc2c(NCc3ccco3)ncnc21	.	.	-1.5%	-22.9%	.	.
CC(=O)C1=CCC(c2ccccc2)N(S(=O)(=O)c2ccc(Cl)cc2)C1 (configuration not stated)	?	?	14.6µM*	?	?	.
N#Cc1ccccc1OCC(=O)Nc1nc(-c2ccccn2)cs1	82.4	?	5.17µM*	2.91µM*	?	.
Cc1cc(C)nc(OC(C(=O)O)C(OCCc2ccccc2)(c2ccc(F)cc2)c2ccc(F)cc2)n1 (configuration not stated)	46.6	-27.5%	-4.3%	?	?	?
COc1ccc(C(CCN2CCCCC2)c2c(OC)cc(OC)c3c(-c4ccccc4)cc(=O)oc23)cc1 (configuration not stated)	-11.0	-27.5%	?	20.6µM*	-14.4%	?
COc1ccccc1-c1noc(CCC(=O)Nc2cc(C(F)(F)F)ccc2Cl)n1	2.4	-7.9%	?	-20.7%	-2.5%	.
CSc1sc2ccccc2[n+]1CCCS(=O)(=O)[O-]	5.2	-8.2%	-5.1%	-16.7%	5.3%	-1.3%
O=C(NCc1cccs1)c1ccc2c(c1)N(Cc1ccccc1Cl)C(=O)c1ccccc1S2	.	.	-24.9%	-14.5%	.	.
C[C@@H]1CN([C@@H](C)CO)C(=O)c2cc(/C=C/c3ccccc3)cnc2O[C@@H]1CN(C)S(=O)(=O)c1ccc(F)cc1	-10.8	14.0%	-14.3%	-7.6%	6.6%	.
O=C(NC(=S)Nc1ccccc1N1CCCCC1)c1ccccc1	55.1	-2.3%	25.9µM*	?	-6.4%	-2.2%
O=C(c1ccco1)N1CCC2(CC1)CCN(C(c1ccccc1)c1ccccc1)CC2	.	.	20.6µM*	?	.	.
